Tests used:
Assay in all cases: PBM binding z-score (relative to random genomic background probes); higher = stronger binding; sequences stand for … in GC…GCGATTGACAGCGTAGAATGAAGG
[1] = test system: FXR:RXRa (NR concentration 270 nM, RXRa partner concentration 90 nM)
Summary of the method: (§1)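 The probes on custom Agilent 4×180K protein-binding microarrays were double-stranded, with 34-nt variable regions bearing direct-repeat seeds, single-nucleotide variants, half-site ablations and random human genomic background sequences. Incubation lasted 1 h with ligand-free nuclear receptor dimers in PBS pH 7.4, 2% milk, 0.02% Triton X-100, 1 mM DTT, 0.2 mg/mL BSA and 0.4 mg/ml salmon testes DNA. Antibodies against each partner (one per run) detected bound dimers, and fluorescence scans were regression-normalized. Binding z-scores take the random background probes as reference.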

[2] = test system: LXRa:RXRa (NR concentration 270 nM, RXRa partner concentration 90 nM)
Summary of the method: as §1

[3] = test system: LXRa homodimer (NR concentration 270 nM)
Summary of the method: as §1

[4] = test system: LXRb:RXRa (NR concentration 270 nM, RXRa partner concentration 90 nM)
Summary of the method: as §1

[5] = test system: LXRb homodimer (NR concentration 270 nM)
Summary of the method: as §1

[6] = test system: PPARa:RXRa (NR concentration 270 nM, RXRa partner concentration 90 nM)
Summary of the method: as §1

[7] = test system: PPARg:RXRa (NR concentration 180 nM, RXRa partner concentration 90 nM)
Summary of the method: as §1

[8] = test system: PPARg:RXRa 270nM:90nM, anti-RXR (NR concentration 270 nM, RXRa partner concentration 90 nM)
Summary of the method: as §1

[9] = test system: PPARg:RXRa 30nM:10nM, anti-RXR (NR concentration 30 nM, RXRa partner concentration 10 nM)
Summary of the method: as §1

[10] = test system: PPARg:RXRa 90nM:30nM, anti-RXR (NR concentration 90 nM, RXRa partner concentration 30 nM)
Summary of the method: as §1

[11] = test system: PPARg:RXRa DBDmut IVT, anti-RXR (DBD mutation: RXRa K156A/R161A, NR concentration 270 nM, RXRa partner concentration 90 nM)
Summary of the method: as §1

[12] = test system: PPARg:RXRa IVT, anti-PPARg (NR concentration 270 nM, RXRa partner concentration 90 nM)
Summary of the method: as §1

[13] = test system: PPARg DBDmut:RXRa IVT, anti-PPARg (DBD mutation: PPARg1 K132A/R137A, NR concentration 270 nM, RXRa partner concentration 90 nM)
Summary of the method: as §1

[14] = test system: PPARg DBDmut IVT, anti-PPARg (DBD mutation: PPARg1 K132A/R137A, NR concentration 270 nM)
Summary of the method: as §1

[15] = test system: PPARg homodimer (NR concentration 180 nM)
Summary of the method: as §1

[16] = test system: PXR:RXRa (NR concentration 270 nM, RXRa partner concentration 90 nM)
Summary of the method: as §1

[17] = test system: PXR homodimer (NR concentration 270 nM)
Summary of the method: as §1

[18] = test system: RARa:RXR (NR concentration 270 nM, RXRa partner concentration 90 nM)
Summary of the method: as §1

[19] = test system: RARa homodimer (NR concentration 270 nM)
Summary of the method: as §1

[20] = test system: RARb:RXRa (NR concentration 270 nM, RXRa partner concentration 90 nM)
Summary of the method: as §1

Sequence | PBM binding z-score [1] | PBM binding z-score [2] | PBM binding z-score [3] | PBM binding z-score [4] | PBM binding z-score [5] | PBM binding z-score [6] | PBM binding z-score [7] | PBM binding z-score [8] | PBM binding z-score [9] | PBM binding z-score [10] | PBM binding z-score [11] | PBM binding z-score [12] | PBM binding z-score [13] | PBM binding z-score [14] | PBM binding z-score [15] | PBM binding z-score [16] | PBM binding z-score [17] | PBM binding z-score [18] | PBM binding z-score [19] | PBM binding z-score [20]
TCTTGTAGACCAATAGAGGTTAAGAAAGTGCGCT | 0.806 | 3.66 | 0.598 | 1.84 | 0.292 | 2.14 | 0.00378 | 1.69 | 2.88 | 1.93 | 2.08 | 1.7 | 0.86 | 0.346 | 0.191 | 3.17 | 0.469 | 1.6 | 0.38 | 1.01
AGTCAAAGTTCATGACGAGGTAACGTAAAGCACG | 6.67 | 6.13 | 2.96 | 3.45 | 0.691 | 5.01 | 6.45 | 6.59 | 3.58 | 5.63 | 0.137 | 3.44 | 1.06 | 1.37 | 3.26 | 4.93 | 1.98 | 4.61 | 0.824 | 4.84
CCGACTGGGGCAAGGTTACCCTAACGCACAGCCA | 0.301 | 0.334 | -0.217 | 0.52 | -1.15 | 1.88 | 2.75 | 3.18 | 0.752 | 2.75 | 2.55 | 3.74 | -0.273 | -0.891 | 0.107 | 0.232 | -0.208 | 0.791 | -0.576 | 1.58
AGAACGAGGGCATTGAGTTGATAGCACGGGTGGC | 0.832 | 0.491 | -0.273 | 0.0744 | -0.545 | 1.26 | 1.02 | 0.78 | -0.308 | 6.55e-05 | 2.94 | 2.27 | 0.115 | -0.519 | 0.179 | 2.79 | 9.1 | 0.267 | -0.274 | 1.87
CGAACTAGGTCAAGGACAGGGAATCTCCGCACGC | 3.17 | 2.12 | 0.324 | 1.32 | -0.364 | 4.52 | 7.01 | 6.26 | 3.78 | 5.95 | 8.32 | 7.95 | 1.81 | 0.477 | 3.11 | 1.05 | 0.302 | 2.12 | 0.471 | 4
GCTTGTCGATCAAGGTTAAGAAAGACTAAGCTAA | 0.467 | 0.896 | -0.687 | 0.589 | -0.963 | 1.17 | -0.154 | 0.57 | 0.0048 | 0.112 | -0.33 | 0.582 | 0.163 | 0.0381 | -0.626 | 0.592 | -0.652 | 0.89 | -0.654 | 0.682
AGAACGAGGGCAATAAGTTGATAGCACGGGTGGC | 0.456 | 0.268 | -0.278 | -0.143 | -0.518 | 1.24 | 1.44 | 0.893 | 0.0758 | 0.217 | 3.47 | 2.3 | 0.463 | -0.691 | 0.0949 | 1.09 | 3.39 | 0.217 | 0.04 | 1.84

From the supplement of paper PMC6555819
